In publication PMC5913336, “True equilibrium measurement of transcription factor-DNA binding affinities using automated polarization microscopy” one finds binding signal and Kd data, which are given here for 89 sequences.

In test [1] the target is T1, Croc (Drosophila melanogaster, UniProt P32027 54-175).
T1 sequence: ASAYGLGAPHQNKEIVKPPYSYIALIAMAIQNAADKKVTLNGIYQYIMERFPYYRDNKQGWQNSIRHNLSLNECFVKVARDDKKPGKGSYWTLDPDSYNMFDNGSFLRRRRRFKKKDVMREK
The experiment in a line: FP; 20 mM Tris-acetate pH 7.0, 50 "nM" NaCl as printed (probably mM), 0.01% Tween 20, 0.1 mM DTT; conventional titration. Conditions: tags: N-GST (pGEX-6P-1, kept); dsDNA, one strand shown.

For test [2], the target named is T2, Ems (Drosophila melanogaster, UniProt P18488 373-462).
T2 sequence: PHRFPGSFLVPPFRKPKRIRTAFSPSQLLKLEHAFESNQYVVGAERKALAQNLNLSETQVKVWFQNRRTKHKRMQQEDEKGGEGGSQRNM
The experiment in a line: FP; 33 mM phosphate pH 7.0, 90 mM NaCl, 0.01% Tween 20, 0.1 mM DTT, 0.5% agarose; room temperature. The settings on record: tags: N-GST (pGEX-6P-1, kept); dsDNA, one strand shown.

The target of test [3] is T3, Br (Drosophila melanogaster, UniProt Q24206 697-775).
T3 sequence: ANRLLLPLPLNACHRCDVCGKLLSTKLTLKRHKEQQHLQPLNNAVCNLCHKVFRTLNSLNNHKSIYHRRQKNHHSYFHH
Described as above. The settings on record: tags: N-GST (pGEX-6P-1, kept); dsDNA, one strand shown.

The target of test [4] is T4, Eip93f (Drosophila melanogaster, UniProt Q9VD60 752-830).
T4 sequence: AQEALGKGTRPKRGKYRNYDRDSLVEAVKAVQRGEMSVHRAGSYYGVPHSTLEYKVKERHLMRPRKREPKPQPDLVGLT
The description is as above. Conditions: tags: N-GST (pGEX-6P-1, kept); dsDNA, one strand shown.

Test [5] has as its target T5, Hkb (Drosophila melanogaster, UniProt Q9VN10 181-296).
T5 sequence: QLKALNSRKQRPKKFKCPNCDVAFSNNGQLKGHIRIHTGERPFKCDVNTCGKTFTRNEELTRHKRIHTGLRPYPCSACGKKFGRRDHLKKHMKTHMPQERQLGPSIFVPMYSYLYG
Described as above. Conditions: tags: N-GST (pGEX-6P-1, kept); dsDNA, one strand shown.

Test [6] deals with T6, EcR (Drosophila melanogaster, UniProt P34021 251-348).
T6 sequence: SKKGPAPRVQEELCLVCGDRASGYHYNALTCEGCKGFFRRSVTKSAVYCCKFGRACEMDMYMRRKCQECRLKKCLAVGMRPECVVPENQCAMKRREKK
The test is described as above. The settings on record: tags: N-GST (pGEX-6P-1, kept); dsDNA, one strand shown.

The target of test [7] is Gsc (Drosophila melanogaster, UniProt P54366 267-356). The test is described as above. Conditions: tags: N-GST (pGEX-6P-1, kept); dsDNA, one strand shown.
Chain of Gsc (P54366 267-356): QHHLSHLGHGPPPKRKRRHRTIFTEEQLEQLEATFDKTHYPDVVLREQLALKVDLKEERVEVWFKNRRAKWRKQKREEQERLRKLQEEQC
In test [8] the target is Ttk-PF (Drosophila melanogaster, UniProt P17789 499-564). The test is described as above. Conditions: dsDNA, one strand shown.
In test [9] the target is Cic (Drosophila melanogaster, UniProt Q9U1H0 483-565). Described as above. Conditions: tags: N-GST (pGEX-6P-1, kept); dsDNA, one strand shown.

As usually defined, the Kd is the concentration at which binding is half-saturated. A low value points to a tighter complex.

For the sequence TTAGATAAACATA, the binding signal in test [1] was 1.86 Kd / Kd of best base at the position. With TTAGATAAGTATA, the binding signal in [1] is 95 Kd / Kd of best base at the position. The same measure, in the same setting: to TTAGAAAAATATA belongs 7.44 Kd / Kd of best base at the position; to TTAGATAAATATC, 2.74 Kd / Kd of best base at the position. Same read-out and setting: the value for TCAGATAAATATA was 51.8 Kd / Kd of best base at the position; that for TTAGATTAATATA was 109 Kd / Kd of best base at the position; that for TTATATAAATATA was 2.66 Kd / Kd of best base at the position. In the case of TTAGATATATATA, the binding signal in [1] was 164 Kd / Kd of best base at the position. Same read-out and setting: the value for TTAGATAAATACA was 1.16 Kd / Kd of best base at the position; that for TTAGCTAAATATA was 38.6 Kd / Kd of best base at the position; that for TTAGATAAATAAA was 2.04 Kd / Kd of best base at the position.

As for TTAGATAAATTTA, the binding signal in [1] was 35.4 Kd / Kd of best base at the position. The same measure, in the same setting: to TTCGATAAATATA belongs 33 Kd / Kd of best base at the position. Still for that read-out and setting: to TTACATAAATATA belongs 6.62 Kd / Kd of best base at the position. Regarding TTAGTTAAATATA, the binding signal in test [1] was 43.2 Kd / Kd of best base at the position. Still for that read-out and setting: to TAAGATAAATATA belongs 7.76 Kd / Kd of best base at the position; to TTAGATAATTATA, 197 Kd / Kd of best base at the position; to TTAGATAAATATT, 1.02 Kd / Kd of best base at the position. Still for that read-out and setting: to TTAGATCAATATA belongs 8.58 Kd / Kd of best base at the position; to TTGGATAAATATA, 5.64 Kd / Kd of best base at the position. TTAGATAAATCTA: in [1], the binding signal is 46 Kd / Kd of best base at the position. The same measure, in the same setting: to TTAGATGAATATA belongs 2300 Kd / Kd of best base at the position. The same measure, in the same setting: to TTAGATAAATGTA belongs 79 Kd / Kd of best base at the position; to GTAGATAAATATA, 13.8 Kd / Kd of best base at the position; to TTAGATACATATA, 93.4 Kd / Kd of best base at the position. As to TTAGATAAATAGA, in test [1], the binding signal was 5.76 Kd / Kd of best base at the position. The same measure, in the same setting: to TTAAATAAATATA belongs 1.66 Kd / Kd of best base at the position; to TTTGATAAATATA, 15.4 Kd / Kd of best base at the position. With TGAGATAAATATA, the binding signal in [1] is 76.4 Kd / Kd of best base at the position. In test [1], TTAGATAAATATA displayed a Kd of approximately 0.3 nM. For TTAGATAAATATG, the binding signal in [1] was 17.4 Kd / Kd of best base at the position.

Turning to CTAGATAAATATA, the binding signal in test [1] is 4.3 Kd / Kd of best base at the position. On the same count and under the same terms, the value for TTAGACAAATATA was 16.3 Kd / Kd of best base at the position; that for TTAGGTAAATATA was 3.08 Kd / Kd of best base at the position. Same read-out and setting: the value for ATAGATAAATATA was 9.22 Kd / Kd of best base at the position. On the same count and under the same terms, the value for TTAGATAACTATA was 387 Kd / Kd of best base at the position.

For TTAGATAAAGATA, the binding signal in test [1] was 119 Kd / Kd of best base at the position. For the sequence TTAGATAAAAATA, the binding signal in test [1] was 380 Kd / Kd of best base at the position. On the same count and under the same terms, the value for TTAGAGAAATATA was 48.4 Kd / Kd of best base at the position; that for TTAGATAGATATA was 1160 Kd / Kd of best base at the position. Take CACGTACTTAGCTCA: in test [2], the binding signal is 47.3 Kd / Kd of best base at the position. As for CACGTCATTAGCTCA, the binding signal in [2] is 1.28 Kd / Kd of best base at the position. CACGTAATCAGCTCA: in test [2], the binding signal was 40.1 Kd / Kd of best base at the position. With CACGTAATTAACTCA, the binding signal in [2] was 9.76 Kd / Kd of best base at the position. With TGAATTAGAAAAC, the binding signal in test [3] is 2.02 Kd / Kd of best base at the position. Same read-out and setting: the value for GGAATTAGAAACC was 1.42 Kd / Kd of best base at the position; that for GGAATTAGAAAAT was 1.5 Kd / Kd of best base at the position; that for GGAATTAGGAAAC was 2.63 Kd / Kd of best base at the position. Same read-out and setting: to GGAATTAGAAATC belongs 1.02 Kd / Kd of best base at the position; to GGAATTAGAACAC, 1.98 Kd / Kd of best base at the position. GGAACTAGAAAAC: in [3], the binding signal was 4.4 Kd / Kd of best base at the position. Same read-out and setting: the value for GGAAATAGAAAAC was 7.11 Kd / Kd of best base at the position; that for GGAAGTAGAAAAC was 40.3 Kd / Kd of best base at the position; that for CGAATTAGAAAAC was 1.68 Kd / Kd of best base at the position. Regarding CATAACCGAAAATCG, in [4], the binding signal was 1.73 Kd / Kd of best base at the position. Take GGAATTCGAAAAC: the binding signal in test [3] is > 1590 Kd / Kd of best base at the position. Regarding CACAGCCGAAAATCG, the binding signal in test [4] was 1.26 Kd / Kd of best base at the position. For GGACTTAGAAAAC, the binding signal in test [3] was 2.43 Kd / Kd of best base at the position. On the same count and under the same terms, to GGAATTAAAAAAC belongs > 1590 Kd / Kd of best base at the position. The same measure, in the same setting: to GGAATTAGAGAAC belongs 2.43 Kd / Kd of best base at the position; to GGAATTAGCAAAC, 6.43 Kd / Kd of best base at the position.

As for CATAGCCGAAAATCC, the binding signal in test [4] is 1.04 Kd / Kd of best base at the position. The sequence GGAATTAGAAAAC came in with a Kd in [3] of approximately 6.3 nM.

As to GGAATTAGAAAAA, in test [3], the binding signal is 1.22 Kd / Kd of best base at the position.

Regarding GGAATGAGAAAAC, the binding signal in [3] is > 1590 Kd / Kd of best base at the position. Regarding GGAATTAGAAAGC, the binding signal in test [3] was 1.36 Kd / Kd of best base at the position. GGAATTAGACAAC: in test [3], the binding signal was 3.07 Kd / Kd of best base at the position.

Take GGAATTTGAAAAC: the binding signal in test [3] is 23.5 Kd / Kd of best base at the position.

As to GGCATTAGAAAAC, in [3], the binding signal was 2.73 Kd / Kd of best base at the position.

As to GGATTTAGAAAAC, the binding signal in test [3] was 2.42 Kd / Kd of best base at the position. On the same count and under the same terms, to GGAGTTAGAAAAC belongs 2.41 Kd / Kd of best base at the position.

Take GAAATTAGAAAAC: the binding signal in test [3] is 2.08 Kd / Kd of best base at the position.

Consider CATAGGCGAAAATCG, for which, in [4], the binding signal was 3.03 Kd / Kd of best base at the position. For GGAATTAGTAAAC, the binding signal in [3] was 6.81 Kd / Kd of best base at the position. Take GGAATTAGAAGAC: the binding signal in test [3] was 1.24 Kd / Kd of best base at the position. Turning to GGAATTAGAAAAG, the binding signal in test [3] was 1.23 Kd / Kd of best base at the position. On the same count and under the same terms, the value for GGAATTACAAAAC was 109 Kd / Kd of best base at the position. With CAAAGCCGAAAATCG, in [4], the binding signal was 1.57 Kd / Kd of best base at the position. In the case of GCAATTAGAAAAC, the binding signal in test [3] is 3.05 Kd / Kd of best base at the position. The same measure, in the same setting: to AGAATTAGAAAAC belongs 1.96 Kd / Kd of best base at the position; to GTAATTAGAAAAC, 2.7 Kd / Kd of best base at the position. In the case of CATAGCCCAAAATCG, the binding signal in [4] was 1.29 Kd / Kd of best base at the position. For the sequence GGAATCAGAAAAC, the binding signal in [3] is > 1590 Kd / Kd of best base at the position. Consider ATGGGGCGTGAT, for which the binding signal in test [5] was 2.01 Kd / Kd of best base at the position.

As to AAGGGGCCTGAT, the binding signal in test [5] is 164 Kd / Kd of best base at the position. Turning to GAAAGACCCCTAC, in test [6], the binding signal is 8.21 Kd / Kd of best base at the position. Consider AATTAATCCGAA, for which the binding signal in test [7] is 1.15 Kd / Kd of best base at the position.

Take TCGCCAGGATACC: the binding signal in test [8] was 3.82 Kd / Kd of best base at the position. For the sequence CGTTGAATGGGGG, the binding signal in test [9] is 2.15 Kd / Kd of best base at the position.
